# From PubChem BioAssay (NCATS)
# Inconclusive results are not listed. A call without a number means that no potency is given here. The source holds several records for some structures; these can differ, active in one and inactive in another. Active and inactive are the calls of the source. Calls follow the shape of the dose curve; as a rule, active = well fitted inhibition curve with a large enough effect; inconclusive = small, poorly fitted or top-dose-only effect; inactive = flat fitted curve, though single readings scatter.
# Key:
# [1] = target: Glutathione peroxidase 1 (Homo sapiens) (UniProt P07203); assay: Primary qHTS Assay for Inhibitors of Recombinant Selenoprotein Glutathione Peroxidase 1 (GPX1) (AID 1845191); also: nearly all actives have a fitted effect of over 65% in size; also: potency is read from the fitted curve at half-maximal effect
# Chain of Glutathione peroxidase 1 (Homo sapiens) (P07203 whole entry, looked up): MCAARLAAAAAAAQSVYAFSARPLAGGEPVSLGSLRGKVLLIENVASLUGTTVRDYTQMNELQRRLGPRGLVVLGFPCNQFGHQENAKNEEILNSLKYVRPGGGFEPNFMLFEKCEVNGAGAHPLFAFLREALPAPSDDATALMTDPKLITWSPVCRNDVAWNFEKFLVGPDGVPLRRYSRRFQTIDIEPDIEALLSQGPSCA
# Summary of the method: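 GR-coupled readout: NADPH consumption tracked by fluorescence, ex 340/em 450 nm, at t=0 and after 15 min at RT. Final mix 10 nM GPX1, 1 mM GSH, 0.5 mM CHP, 0.5 mM NADPH, 100 nM GR, 0.01% BSA, following 30 min enzyme–compound preincubation.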
# [2] = target: Phospholipid hydroperoxide glutathione peroxidase GPX4 (Homo sapiens) (UniProt P36969); assay: Primary qHTS Assay for Inhibitors of Recombinant Selenoprotein Glutathione Peroxidase 4 (GPX4) (AID 1845192); also: nearly all actives have a fitted effect of over 65% in size
# Chain of Phospholipid hydroperoxide glutathione peroxidase GPX4 (Homo sapiens) (P36969 whole entry, looked up): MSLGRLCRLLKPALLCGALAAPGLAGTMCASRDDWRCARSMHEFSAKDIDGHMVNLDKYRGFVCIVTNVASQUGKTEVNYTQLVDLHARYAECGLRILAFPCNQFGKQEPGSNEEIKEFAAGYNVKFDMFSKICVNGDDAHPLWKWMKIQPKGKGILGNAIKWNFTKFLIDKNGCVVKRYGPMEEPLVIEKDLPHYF
# Summary of the method: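 Steps: GPX4 plus compound, 30 min RT; add GR/GSH/NADPH master mix; start with cumene hydroperoxide; read 340/450 nm fluorescence at 0 and 15 min. Finals were 200 nM GPX4, 1 mM GSH, 0.5 mM CHP, 0.5 mM NADPH, 100 nM GR.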
# [3] = target: Luciferin 4-monooxygenase (Photinus pyralis) (UniProt P08659); assay: Primary firefly luciferase (FLuc) qHTS assay for identification of artifact compounds. (AID 1845220); conditions: outcome: dose series up to 54.1 µM; also: nearly all actives have a fitted effect of over 60% in size
# Summary of the method: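 Enzymatic FLuc inhibition assay: compounds pre-exposed to luciferin/ATP (10 uM each) for 15 min, then purified P. pyralis enzyme at 10 nM added. Read-out: luminescence at 5 min.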
# [4] = tested on: Nanoluciferase (engineered Oplophorus gracilirostris luciferase); assay: Primary Nanoluciferase (NLuc) qHTS assay for identification of artifact compounds. (AID 1845222); also: potency is read from the fitted curve at half-maximal effect
# Summary of the method: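 S16 cell supernatant NLuc, 1:55; cpds qHTS; 15 min RT dark; Nano-Glo substrate 1:100, 5 min; luminescence; Hill fit of % inhibition.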
Structure (SMILES),Potency [1],Potency [2],outcome [3],Potency [4]
COc1ccc(CN2CCN(C(c3ccc(F)cc3)c3ccc(F)cc3)CC2)c(OC)c1OC,inactive,inactive,inactive,inactive
c1ccc(-c2ccc(C(c3ccccc3)n3ccnc3)cc2)cc1 (stereo not drawn),inactive,inactive,–,–
CCCC(=O)O[C@]1(C(=O)CO)CC[C@H]2[C@@H]3CCC4=CC(=O)CC[C@]4(C)[C@H]3[C@@H](O)C[C@@]21C,inactive,inactive,–,–
COc1cccc(OC)c1C(=O)N[C@@H]1C(=O)N2[C@@H]1SC(C)(C)[C@@H]2C(=O)O,inactive,–,inactive,inactive
CN(C)CCCOc1nn(Cc2ccccc2)c2ccccc12,inactive,inactive,inactive,inactive
CC(C)(C)CC(C)(C)c1ccc(OCCOCC[N+](C)(C)Cc2ccccc2)cc1,inactive,inactive,inactive,inactive
NC(=NCCCCCCN=C(N)/N=C(\N)Nc1ccc(Cl)cc1)/N=C(\N)Nc1ccc(Cl)cc1,inactive,inactive,inactive,inactive
Clc1ccc2c(c1)CCc1cccnc1C2=C1CCNCC1,inactive,inactive,–,–
CN(C)CC/C=C1\c2ccccc2Sc2ccc(Cl)cc21,inactive,inactive,–,–
CC(=O)O[C@]1(C(C)=O)CC[C@H]2[C@@H]3C[C@H](C)C4=CC(=O)CC[C@]4(C)[C@H]3CC[C@@]21C,inactive,inactive,inactive,inactive
Cc1c(C(N)=O)cc([N+](=O)[O-])cc1[N+](=O)[O-],inactive,inactive,–,–
Cc1ccccc1C(=O)Nc1ccc(C(=O)N2CCCC(N(C)C)c3ccccc32)cc1 (stereo not drawn),inactive,inactive,inactive,inactive
C#C[C@]1(O)CC[C@H]2[C@@H]3CCC4=CC(=O)CC[C@@H]4[C@H]3CC[C@@]21C,inactive,inactive,–,–
O=c1[nH]c(=O)n([C@H]2CCCO2)cc1F,inactive,–,inactive,inactive
C[C@]12CCC(=O)C=C1[C@@H]1C[C@@H]1[C@H]1[C@@H]3[C@@H]4C[C@@H]4[C@@]4(CCC(=O)O4)[C@@]3(C)CC[C@@H]12,inactive,inactive,–,–
CCN1CCCC1=O,inactive,inactive,–,–

Structure (SMILES),Potency [1],Potency [2],outcome [3],Potency [4]
CC(C)n1nc(-c2cc3cc(O)ccc3[nH]2)c2c(N)ncnc21,inactive,inactive,inactive,inactive
COC(=O)[C@H]1[C@H]2C[C@H]3c4[nH]c5ccccc5c4CCN3C[C@H]2CC[C@@H]1O,inactive,inactive,–,–
CC1(C)O[C@@H]2C[C@H]3[C@@H]4C[C@H](F)C5=CC(=O)C=C[C@]5(C)[C@H]4[C@@H](O)C[C@]3(C)[C@]2(C(=O)CO)O1,inactive,inactive,–,–
COC(=O)C1=C(C)NC(C)=C(C(=O)O[C@@H]2CCCN(Cc3ccccc3)C2)[C@@H]1c1cccc([N+](=O)[O-])c1,inactive,inactive,inactive,–
CCCN1CCCC[C@H]1C(=O)Nc1c(C)cccc1C,inactive,inactive,–,–
C#C[C@]1(OC(C)=O)CC[C@H]2[C@@H]3CCC4=C[C@@H](OC(C)=O)CC[C@@H]4[C@H]3CC[C@@]21C,inactive,inactive,inactive,inactive
CC(=O)OCC(=O)[C@@]1(O)CC[C@H]2[C@@H]3CCC4=CC(=O)C=C[C@]4(C)[C@H]3[C@@H](O)C[C@@]21C,inactive,inactive,inactive,inactive
CC(C)COC(=O)c1ccc(N)cc1,inactive,inactive,–,–
Cc1onc(-c2c(Cl)cccc2Cl)c1C(=O)N[C@@H]1C(=O)N2[C@@H]1SC(C)(C)[C@@H]2C(=O)O,inactive,inactive,inactive,inactive
CN1C(CCl)Nc2cc(Cl)c(S(N)(=O)=O)cc2S1(=O)=O (stereo not drawn),inactive,inactive,inactive,inactive
Cc1ccc(Nc2c(F)cccc2Cl)c(CC(=O)O)c1,inactive,inactive,inactive,inactive
Cc1cc2c(cc1CC(=O)c1sccc1S(=O)(=O)Nc1onc(C)c1Cl)OCO2,18 µM (active) and inactive,inactive,inactive,16.9 µM (active)
CCOC(=O)OC(C)OC1=C(C(=O)Nc2ccccn2)N(C)S(=O)(=O)c2ccccc21 (stereo not drawn),inactive,inactive,–,–
OC[C@H]1O[C@@H](n2cnc3c(=S)nc[nH]c32)[C@H](O)[C@@H]1O,inactive,inactive,–,–
CCN(CCCc1ccccc1)CCCc1ccccc1,inactive,inactive,–,–
CC1=C(C(=O)OC(C)C)C(c2cccc([N+](=O)[O-])c2)C(C(=O)OC2CN(C(c3ccccc3)c3ccccc3)C2)=C(N)N1 (stereo not drawn),inactive,inactive,–,–
